# High-throughput results: PubChem BioAssay, National Center for Advancing Translational Sciences (NCATS)
# Sampled rows, rich in hits. Any-hit rate of the full collection: about 15%.
# 12-LOX inh – Primary qHTS assay for inhibitors of human arachidonate 12S-lipoxygenase (ALOX12): Round 2. Polyunsaturated fatty acid lipoxygenase ALOX12 (Homo sapiens), P18054. purified 12hLO, xylenol orange hydroperoxide absorbance. Potency, µM (series often up to 108 µM), for the others: top-dose activity change, negative = inhibition, actives largely listed as inhibitors. actives 1.1% (n = 580,000)
# Target sequence (P18054 whole entry, looked up): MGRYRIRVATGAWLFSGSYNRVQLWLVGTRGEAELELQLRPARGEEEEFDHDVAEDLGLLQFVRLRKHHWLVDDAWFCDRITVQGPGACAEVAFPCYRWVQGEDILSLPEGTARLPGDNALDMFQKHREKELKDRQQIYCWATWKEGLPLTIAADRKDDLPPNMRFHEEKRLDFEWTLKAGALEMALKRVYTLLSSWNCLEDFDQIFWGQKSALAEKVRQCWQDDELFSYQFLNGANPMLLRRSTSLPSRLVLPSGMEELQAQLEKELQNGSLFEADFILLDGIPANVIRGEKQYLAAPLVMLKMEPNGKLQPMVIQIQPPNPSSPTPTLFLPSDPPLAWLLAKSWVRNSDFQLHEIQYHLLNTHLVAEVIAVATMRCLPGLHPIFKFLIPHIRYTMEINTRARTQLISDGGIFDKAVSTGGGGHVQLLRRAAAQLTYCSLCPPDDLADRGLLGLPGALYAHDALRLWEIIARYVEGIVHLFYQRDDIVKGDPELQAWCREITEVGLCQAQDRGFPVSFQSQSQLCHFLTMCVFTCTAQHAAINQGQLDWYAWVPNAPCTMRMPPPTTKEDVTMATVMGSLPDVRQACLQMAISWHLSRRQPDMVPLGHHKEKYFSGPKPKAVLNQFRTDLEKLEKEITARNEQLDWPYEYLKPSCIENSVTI
#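 Hydroperoxide product was detected by ferrous iron/xylenol orange as the 573 to 405 nm absorbance ratio. Arachidonic acid at 40 uM (final) was turned over for 30 min at room temperature by 150 nM human 12hLO, pH 7.0 Hepes buffer, after 15 min compound preincubation.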
# Gal4-VP16 FLuc – VP16 counterscreen qHTS for inhibitors of ROR gamma transcriptional activity. Drosophila S2 Gal4-VP16 UAS-luciferase, luminescence, 20 h. Potency, µM (highest dose often 53.6 µM), inactives show top-dose activity, negative = inhibition, usual class: inhibitors. actives 3.5% (n = 310,000). AID 2546, 2010;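 further: Gal4-VP16 expression switched on by copper sulfate through the metallothionein promoter; nearly all actives have a fitted effect of over 50% in size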
# TDP1 cell noCPT – qHTS for Inhibitors of human tyrosyl-DNA phosphodiesterase 1 (TDP1): qHTS in cells in absence of CPT. Potency, µM (top dose mostly 46.2 µM), for the others: at the highest dose activity change, negative = growth inhibition, usual class: inhibitors. AID 686978, 2013. DT40 Tdp1-/- hTDP1 cells, no CPT, ATP luminescence, 48 h. actives 15% (n = 420,000); further: nearly all actives have a fitted effect of over 55% in size
#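 Compound effects on proliferation are scored in DT40 Tdp1-/-;hTDP1 cells in the absence of CPT. ATP levels (CellTiter-Glo luminescence) are recorded after a ≥48 hr, 37 °C incubation.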
# ELG1 repair inh – qHTS screen for small molecules that inhibit ELG1-dependent DNA repair in human embryonic kidney (HEK293T) cells expressing luciferase-tagged ELG1; AID 504467, 2011; actives 2.3% (n = 330,000); HEK293T ELG1-luciferase reporter, luminescence, 16 h; DNA damage induced by 5-fluorouridine; Potency, µM (series often up to 46.1 µM), without a hit: top-dose activity change, negative = inhibition, actives largely listed as inhibitors; further: nearly all actives have a fitted effect of over 55% in size
#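 Step one: seed 2,000 cells per well. Step two: pin-transfer compound or DMSO alongside 5-fluorouridine. Step three: incubate 16 hr, 37 °C, 5% CO2. Step four: add ONE-Glo, wait 30 min, read luminescence.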
# RORg inh – qHTS for inhibitors of ROR gamma transcriptional activity; actives 5.4% (n = 310,000); Drosophila S2 Gal4-RORgamma UAS-luciferase reporter, 20 h; Potency, µM (doses to about 53.6 µM), for the others: at the top dose activity change, negative = inhibition, usual class: inhibitors; Nuclear receptor ROR-gamma (Mus musculus), P51450; AID 2551, 2010; further: nearly all actives have a fitted effect of over 60% in size
#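 ROR gamma transcriptional activity was tracked as Gal4-UAS luciferase output in stably transfected Drosophila Schneider cells, with compound added 1 hr before 700 uM copper sulfate induction and a 20 hr ambient-temperature incubation.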
# TDP1 cell CPT – qHTS for Inhibitors of human tyrosyl-DNA phosphodiesterase 1 (TDP1): qHTS in cells in presence of CPT. chicken DT40 Tdp1-/-;hTDP1 cells + 20 nM CPT, ATP luminescence, 48 h. Potency, µM (titrated, usually from 46.2 µM), without a hit: top-dose activity change, negative = growth inhibition, actives largely listed as inhibitors. actives 12% (n = 420,000). AID 686979, 2013; further: nearly all actives have a fitted effect of over 55% in size
#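 Chicken DT40 Tdp1-/- cells complemented with human TDP1, 400 cells/well, exposed to compounds plus 20 nM camptothecin for at least 48 h at 37 C; viability read as ATP content by CellTiter-Glo luminescence.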
# Starred values were filed as active, the others as inactive; ? = inconclusive; . = not tested or not shown; [ ] = another dose, or the depositor's remark. The call rests on the fitted dose curve; in most records, active means well fitted curve in the direction sought with a large enough effect; inconclusive means small, poorly fitted or top-dose-only effect, or another doubt; inactive means no such curve, though single readings can be large; an effect the other way counts as inactive or inconclusive. On the % scale 0 is the no-effect control and ±100 the full control effect; potency means the concentration at half of the fitted maximal effect.
SMILES,12-LOX inh,Gal4-VP16 FLuc,TDP1 cell noCPT,ELG1 repair inh,RORg inh,TDP1 cell CPT
O=C(NCc1ccccc1)C1CCN(c2nc(-c3ccccc3)nc3c2CCC3)CC1,?,0%,21µM*,?,42%,18µM*
CCCn1cc(S(=O)(=O)c2ccccc2)c(=O)c2cc(F)c(N3CCCCCC3)cc21,-8%,.,18µM*,.,.,26µM*
Cc1nc(N2CCC(C(=O)NC3CCCCCCC3)CC2)cc(C(F)(F)F)n1,5%,.,.,.,.,.
O=C1C(=O)c2c(ccc3ccccc23)-c2ccccc21,-9%,.,0.52µM*,.,.,0.58µM*
O=S(=O)(NCC(c1cccs1)S(=O)(=O)c1ccccc1)c1ccc(F)cc1 (centres undefined),-18%,.,2.3µM*,.,.,1.6µM*
CC(O)Cc1nsc(NC(=O)c2ccc(Br)o2)n1 (centres undefined),-24%,-2%,2.3µM*,6%,-6%,4.1µM*
COc1ccc(-c2nc(SCC(=O)Nc3ccc4c(c3)OCO4)c(-c3ccc(OC)cc3)[nH]2)cc1,-2%,.,-27%,.,.,-19%
Cc1ccc(-c2csc(=Nc3ccccc3)n2Cc2ccc3c(c2)OCO3)cc1C,-25%,.,6.5µM*,.,.,?
Cc1ccc(O)c(C(=O)c2cnc3c(c2)COc2ccc(C)cc2-3)c1,-6%,18%,?,?,?,?
CCn1c(-c2ccc(C(C)(C)C)cc2)n[nH]c1=S,16µM*,3.2µM*,8.2µM*,-3%,?,15µM*
O=C(CSc1nnc(-c2cccnc2)o1)Oc1ccccc1,8%,-5%,1%,?,-14%,-13%
CCOC(=O)c1ccccc1NC(=O)CN1CCCN(Cc2ccccc2)S1(=O)=O,-15%,.,.,.,.,.
CCc1ccc2oc(C(=O)N3CCC(Cc4ccccc4)CC3)cc(=O)c2c1,-58%,.,.,.,.,.
COc1ccc(NS(=O)(=O)c2ccc(N3CCCC3)c(NC(=S)Nc3ccc(SC(F)F)cc3)c2)cc1,25µM*,-3%,18µM*,23µM*,35%,18µM*
Cc1ccc2c(c1)C1CN(C)CCC1N2Sc1ccccc1[N+](=O)[O-] (centres undefined),?,-19%,16µM*,-9%,2%,?
c1csc(-c2nc(N3CCOCC3)c3ccccc3n2)c1,14%,3%,?,?,17%,?
COc1ccc(Cl)cc1NC(=O)C1CCN(c2ncnc3c2nc2n3CCCCC2)CC1,?,.,9.2µM*,.,.,16µM*
CCOc1cc(C(=O)N/N=C/C2CC=CCC2)cc(OCC)c1OCC (centres undefined),5%,1%,-15%,12%,-43%,2%
NC1=NC[C@H](Cc2ccccc2)N1CC1CCCCC1,-23%,.,12µM*,.,.,10µM*
c1ccc(-c2cc3ccccc3cn2)cc1,9%,.,-16%,?,.,-2%
O=C(Nc1ccc(F)cc1)N(Cc1cccc(O)c1)C1CC1,11%,.,.,.,.,.
CN(C)CC1CCn2c(c(C3=C(c4cn(C)c5ccccc45)C(=O)NC3=O)c3ccccc32)C1 (centres undefined),.,6%,.,.,-26%,.
CCCOc1ccc(-c2cc3onc(-c4ccccc4)c3c(=O)n2C)cc1,-19%,.,18µM*,?,.,26µM*
COCCn1c(SCc2ccc(OC)c(F)c2)nnc1-c1cccc(C)c1,-78%,.,.,.,.,.
CCCCNS(=O)(=O)c1ccc(N2CCCCS2(=O)=O)cc1,?,.,23µM*,.,.,?
SMILES,12-LOX inh,Gal4-VP16 FLuc,TDP1 cell noCPT,ELG1 repair inh,RORg inh,TDP1 cell CPT
O=C1CCN(C(=O)Cc2c[nH]c3ccccc23)CCCC(C(=O)NCc2ccccc2)CCN1 (centres undefined),1%,.,.,.,.,.
Cc1cccc(N(CC(O)Cn2c3ccccc3c3ccccc32)S(=O)(=O)c2ccc(F)cc2)c1 (centres undefined),-24%,.,8.2µM*,.,.,21µM*
CSc1ncnc2c1ncn2CCCNC1CCN(Cc2ccccc2)CC1,?,.,23µM*,.,.,?
COc1ccc2cc1Oc1ccc(cc1)C[C@H]1c3c(cc4c(c3Oc3cc5c(cc3OC)CCN(C)[C@@H]5C2)OCO4)CCN1C,85%,-12%,5.8µM*,-26%,?,6.5µM*
O=C(CN(CC1CCCO1)C(=O)CCC(=O)Nc1ccccn1)NCC1CCCO1 (centres undefined),113%,.,-22%,8%,-14%[0.365 µM],4%
Cc1ccc(NC(=O)Cc2nnc(SCC(=O)c3ccc(C#N)cc3)n2C)cc1,-21%,.,.,.,.,.
CC(C)COC(=O)N1CCCCC1c1cc(C(=O)Nc2ccccc2)no1 (centres undefined),-2%,.,?,.,.,18µM*
Cn1c(=O)[nH]c(=O)c2c1nc(N1CCN(Cc3ccc(F)cc3)CC1)n2CCc1ccccc1,15%,.,.,.,.,.
COc1ccc(N2CCN(C(=O)CC34CC5CC(CC(C5)C3)C4)CC2)c([N+](=O)[O-])c1,0%,?,16µM*,?,?,21µM*
Cc1cc2cc(CNC(=S)Nc3ccc(OC(F)(F)F)cc3)ccc2n1C,40µM*,18%,?,11%,-35%,?
O=C(N[C@@H]1CCC[C@@H]1C(=O)NC1CCCCCC1)c1ccncc1,7%,.,.,.,.,.
CC#CCn1cc2c3c(cccc31)[C@H](CC(C)C)N[C@H](C(=O)NCCNC(C)=O)C2,110%[176 µM],.,.,.,.,.
CO/N=C\CC(=O)Nc1ccc(Oc2ccccc2)cc1,-14%,-3%,1.3µM*,3%,36%,1.5µM*
Cc1cccc(-n2cc(CN3CCCC(C)(O)C3)c(-c3cccc(F)c3)n2)c1 (centres undefined),15%,.,.,.,.,.
CC(=O)N1CC2(CCCN(C(=O)CCC(=O)O)C2)Cc2ccccc21 (centres undefined),9%[6.33 µM],.,.,.,.,.
Cc1nc2sccn2c1-c1csc(NCc2ccccc2)n1,?,1µM*,13µM*,-19%,?,16µM*
C(#CCN1CCN(Cc2ccccc2)CC1)COCCOCc1ccccc1,-1%,.,.,.,.,.
C(=N\Nc1nc2ccccc2[nH]1)/c1cccc2cccnc12,-12%,2.2µM*,2.9µM*,?,0.35µM*,2.6µM*
COc1cccc(OCC(=O)NN=C2c3ccccc3-c3ccccc32)c1,?,-6%,?,?,-44%,-27%
CC(=O)C1=C(O)C(=O)N(c2ccccn2)C1c1ccc(C)cc1 (centres undefined),1%,23%,-10%,-5%,0%,-3%
CC(=O)N(C1=C(N)C(=O)c2ccccc2C1=O)c1ccccc1,7%,-26%,13µM*,18µM*,-33%,23µM*
